About 83,000 compounds went through this panel and 20% of them were active in at least one assay; those are over-represented in the sample as a whole.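 Step 1: grow cells in 96-well plates. Step 2: add test compound at a single concentration. Step 3: incubate 48 h. Step 4: record percent growth.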 Values without a mark were called inactive. The source made the active and inactive calls. The calls were made as follows: active = growth percent below 10; inactive = the rest.
Assays:
Test in all cases: NCI-60 one-dose screen, 48 h (100 = growth as untreated, 0 = no growth, -100 = all killed)
[1] = tested on: NCI-H23 lung; settings: 10 µM unless noted
[2] = tested on: NCI-H226 lung; settings: 10 µM unless noted
[3] = tested on: NCI-H322M lung; settings: 10 µM unless noted
[4] = tested on: NCI-H460 lung; settings: 10 µM unless noted
[5] = tested on: HOP-92 NSCLC; settings: 10 µM
[6] = tested on: NCI-H522 lung; settings: 10 µM
[7] = tested on: A549/ATCC NSCLC; settings: 10 µM unless noted
[8] = tested on: 786-0 renal; settings: 10 µM unless noted
[9] = tested on: COLO 205 colon; settings: 10 µM unless noted
[10] = tested on: DU-145 prostate; settings: 10 µM unless noted
[11] = tested on: MALME-3M melanoma; settings: 10 µM unless noted
[12] = tested on: MDA-MB-231 breast; settings: 10 µM unless noted
[13] = tested on: RXF 393 renal; settings: 10 µM unless noted
[14] = tested on: SF-268 CNS; settings: 10 µM unless noted
[15] = tested on: SF-295 CNS; settings: 10 µM unless noted
[16] = tested on: SF-539 CNS; settings: 10 µM unless noted
[17] = tested on: UACC-257 melanoma; settings: 10 µM unless noted
[18] = tested on: M14 melanoma; settings: 10 µM unless noted
[19] = tested on: K-562 leukemia; settings: 10 µM unless noted

COc1ccc(C(=O)CN2C(=O)NC(c3ccccc3)(c3ccccc3)C2=O)cc1
growth [1]: 103%
growth [2]: 93.2%
growth [3]: 110%
growth [4]: 102%
growth [5]: 71.5%
growth [6]: 96.5%
growth [7]: 103%
growth [8]: 109%
growth [9]: 115%
growth [10]: 116%
growth [11]: 108%
growth [12]: 106%
growth [13]: 105%
growth [14]: 101%
growth [15]: 98.8%
growth [16]: 92.9%
growth [17]: 98.7%
growth [18]: 103%

COc1cc(OC)cc(-c2ccc(-c3ccc(C(=N)N)cc3)s2)c1
growth [1]: -77.5% (active)
growth [2]: -67.5% (active)
growth [3]: -89.3% (active)
growth [4]: -88.5% (active)
growth [5]: -80.6% (active)
growth [6]: -58.2% (active)
growth [7]: -41.5% (active)
growth [8]: -60.2% (active)
growth [10]: -90.6% (active)
growth [19]: -39.8% (active)
growth [11]: -80.7% (active)
growth [12]: -77% (active)
growth [13]: -94.3% (active)
growth [14]: -72.2% (active)
growth [15]: -88.4% (active)
growth [16]: -88.7% (active)
growth [17]: -58% (active)
growth [18]: -90.5% (active)

COc1ccc(Cn2cc3c(c2-c2ccccc2)CCc2cnoc2-3)cc1OC
growth [1]: 26.3%
growth [2]: 57.3%
growth [3]: 44.8%
growth [4]: 7.98% (active)
growth [5]: 61.1%
growth [6]: 35.1%
growth [7]: 41.3%
growth [8]: 39.7%
growth [9]: 8.16% (active)
growth [10]: 21.3%
growth [19]: 14.1%
growth [12]: 35%
growth [13]: 13.1%
growth [14]: 47.1%
growth [16]: -22.1% (active)
growth [17]: 61.9%
growth [18]: 30.5%

COc1ccc2c(c1)/C(=C1/S/C(=N/c3nnc(C)s3)NC1=O)C(=O)N2Cc1ccc(Br)cc1
growth [1]: 26.5%
growth [2]: 54.7%
growth [3]: 35.1%
growth [4]: 6.08% (active)
growth [5]: 25.7%
growth [6]: 29.6%
growth [7]: 20.7%
growth [8]: 34%
growth [10]: 41.6%
growth [19]: 34.8%
growth [11]: 68.3%
growth [12]: 53.4%
growth [13]: 49.6%
growth [14]: 36%
growth [15]: 15.4%
growth [16]: 42.7%
growth [17]: 57.4%
growth [18]: 37%

N=C(N)c1ccc(-c2ccc(-c3ccc(F)cc3)s2)cc1
growth [1]: -91.8% (active)
growth [2]: -77.3% (active)
growth [3]: -91.2% (active)
growth [4]: -88.9% (active)
growth [5]: -86.2% (active)
growth [6]: -58.9% (active)
growth [7]: -74.2% (active)
growth [8]: -82.1% (active)
growth [10]: -92.9% (active)
growth [19]: -62.9% (active)
growth [11]: -75.6% (active)
growth [12]: -86.8% (active)
growth [13]: -98.4% (active)
growth [14]: -79.9% (active)
growth [15]: -94.1% (active)
growth [16]: -95.4% (active)
growth [17]: -79.5% (active)
growth [18]: -83.1% (active)

COc1cc2ncnc(Nc3ccc4c(cnn4C(=O)Nc4ccccc4)c3)c2cc1OC
growth [1]: 100%
growth [2]: 103%
growth [3]: 81.1%
growth [4]: 103%
growth [5]: 82.8%
growth [6]: 89.4%
growth [7]: 72.9%
growth [8]: 81.5%
growth [10]: 89.3%
growth [19]: 58.3%
growth [11]: 85.6%
growth [12]: 112%
growth [13]: 87.3%
growth [14]: 97.2%
growth [15]: 100%
growth [16]: 86.1%
growth [17]: 94.9%
growth [18]: 95.7%

Nc1nc2c(c3cnccc13)C(c1cccc(Cl)c1)Cc1cnccc1-2 (stereo not given)
growth [1]: 0.544% (active)
growth [2]: 17.2%
growth [3]: 40.1%
growth [4]: 2.15% (active)
growth [5]: 33.1%
growth [6]: 7.88% (active)
growth [7]: 13.6%
growth [8]: 19.6%
growth [10]: 10.7%
growth [19]: 9.68% (active)
growth [11]: 62.4%
growth [12]: 8.99% (active)
growth [13]: 7.47% (active)
growth [14]: 20.7%
growth [15]: 8.34% (active)
growth [16]: -18.5% (active)
growth [17]: 60.2%
growth [18]: 1.08% (active)

O=C(CCCC(=O)Nc1ccc(Cn2nnc3cc(Cl)c(Cl)cc32)cc1)Nc1ccc(CN2N=NC3C=C(Cl)C(Cl)=CC32)cc1 (stereo not given)
growth [1]: 62.2%
growth [2]: 72.7%
growth [3]: 74%
growth [4]: 84.1%
growth [5]: 64.7%
growth [6]: 62.4%
growth [7]: 74.5%
growth [8]: 85.3%
growth [10]: 93.3%
growth [19]: 67%
growth [11]: 97%
growth [12]: 76.4%
growth [13]: 93.7%
growth [14]: 78.1%
growth [15]: 71.9%
growth [16]: 88.2%
growth [17]: 81.1%
growth [18]: 87.2%

N=C(N)c1ccc(-c2ccc(-c3ccc(Cl)cc3)s2)s1
growth [1]: -69.9% (active)
growth [2]: -53.3% (active)
growth [3]: -74.9% (active)
growth [4]: -66.2% (active)
growth [5]: -71.6% (active)
growth [6]: -2.36% (active)
growth [7]: -69.1% (active)
growth [8]: -62.6% (active)
growth [10]: -87.8% (active)
growth [19]: -45.8% (active)
growth [11]: -29.9% (active)
growth [12]: -80.5% (active)
growth [13]: -85% (active)
growth [14]: -68.6% (active)
growth [15]: -68.8% (active)
growth [16]: -86.7% (active)
growth [17]: -37.7% (active)
growth [18]: -72.7% (active)

O=C1Nc2ccccc2/C1=C/c1cn(CC(O)Cn2cc(/C=C3\C(=O)Nc4ccccc43)c3ccccc32)c2ccccc12 (stereo not given)
growth [1]: -67.3% (active)
growth [2]: -74.9% (active)
growth [3]: -39.1% (active)
growth [4]: -65.1% (active)
growth [5]: -73.9% (active)
growth [6]: -17.4% (active)
growth [7]: -11.6% (active)
growth [8]: -70.9% (active)
growth [10]: -90.5% (active)
growth [19]: -16.7% (active)
growth [11]: -76.1% (active)
growth [12]: -79.9% (active)
growth [13]: -90.8% (active)
growth [14]: -62% (active)
growth [15]: -84.7% (active)
growth [16]: -77.7% (active)
growth [17]: -50.9% (active)
growth [18]: -81.4% (active)

Nc1nc2c(c3cnccc13)C(c1ccc(Cl)c(Cl)c1)Cc1cnccc1-2 (stereo not given)
growth [1]: -37.6% (active)
growth [2]: -26% (active)
growth [3]: -26.6% (active)
growth [4]: -29.6% (active)
growth [5]: -45% (active)
growth [6]: -16.4% (active)
growth [7]: -24.7% (active)
growth [8]: -65.8% (active)
growth [10]: -5.69% (active)
growth [19]: 4.04% (active)
growth [11]: -67% (active)
growth [12]: -35% (active)
growth [13]: -74.2% (active)
growth [14]: -10.9% (active)
growth [15]: -29.9% (active)
growth [16]: -45.1% (active)
growth [17]: -12.8% (active)
growth [18]: -44.2% (active)

CC1(c2ccc(Br)cc2)NC(=O)NC1=O (stereo not given)
growth [1]: 105%
growth [2]: 110%
growth [3]: 103%
growth [4]: 104%
growth [5]: 89.6%
growth [6]: 102%
growth [7]: 93.3%
growth [8]: 96%
growth [9]: 113%
growth [10]: 111%
growth [11]: 113%
growth [12]: 105%
growth [13]: 112%
growth [14]: 98.4%
growth [15]: 110%
growth [16]: 100%
growth [17]: 98.4%
growth [18]: 103%

Cc1ccc(OCCn2ccc(=O)n(CCOc3ccc(Cl)cc3C(=O)c3cc(C)cc(C)c3)c2=O)cc1
growth [1]: 54.4%
growth [2]: 62.9%
growth [3]: 84.1%
growth [4]: 37.2%
growth [5]: 45.9%
growth [6]: 23.3%
growth [7]: 41.7%
growth [8]: 57.4%
growth [10]: 73.3%
growth [19]: 13.2%
growth [11]: 51.9%
growth [12]: 46.8%
growth [13]: 41.5%
growth [14]: 49.7%
growth [15]: 51.1%
growth [16]: 53.7%
growth [17]: 64.3%
growth [18]: 24.7%

COc1cc(OC)c(NC(=O)n2ncc3cc(Nc4ncnc5ccccc45)ccc32)cc1Cl
growth [1]: 97.5%
growth [2]: 104%
growth [3]: 14.1%
growth [4]: 108%
growth [5]: 87.3%
growth [6]: 72.1%
growth [7]: 80.3%
growth [8]: 73.1%
growth [10]: 56.9%
growth [19]: 99.4%
growth [11]: 110%
growth [12]: 97.2%
growth [13]: 88.4%
growth [14]: 87.4%
growth [15]: 98.7%
growth [16]: 99.5%
growth [17]: 118%
growth [18]: 100%

O=C(Nc1ccccc1)Nc1ccc(Nc2ncnc3sc4c(c23)CCCC4)cc1
growth [1]: 100%
growth [2]: 89.9%
growth [3]: 106%
growth [4]: 104%
growth [5]: 101%
growth [6]: 93%
growth [7]: 73.9%
growth [8]: 110%
growth [10]: 109%
growth [19]: 99.8%
growth [11]: 102%
growth [12]: 91.7%
growth [13]: 102%
growth [14]: 100%
growth [15]: 102%
growth [16]: 104%
growth [17]: 93.5%
growth [18]: 103%

COc1ccc(-c2cn3ccnc3c(-c3ccc4ncn(C5CCCCC5)c4c3)n2)cc1
growth [1]: 37.9%
growth [2]: 64.1%
growth [3]: 68.5%
growth [4]: 8.91% (active)
growth [5]: 47.7%
growth [6]: -20.9% (active)
growth [7]: 31.4%
growth [8]: 16.8%
growth [9]: -8.01% (active)
growth [10]: 18.2%
growth [19]: 7.96% (active)
growth [12]: 28.9%
growth [13]: -8.48% (active)
growth [14]: 50.1%
growth [15]: 7.49% (active)
growth [16]: -43.4% (active)
growth [17]: 73.7%
growth [18]: 10.8%

CC[C@H](Nc1ncnc2nc[nH]c12)c1nc2cccc(NCc3ccc(C(=O)NO)nc3)c2c(=O)n1-c1ccccc1
growth [1]: 41.1%
growth [2]: 66.7%
growth [3]: 77.7%
growth [4]: 24.6%
growth [5]: 23.2%
growth [6]: 22.9%
growth [7]: 68.2%
growth [8]: 59.1%
growth [10]: 67%
growth [19]: 10.5%
growth [11]: 62.3%
growth [12]: 50.6%
growth [13]: 27.8%
growth [14]: 35.9%
growth [15]: 80.9%
growth [16]: 10.9%
growth [17]: 56.3%
growth [18]: 68.5%

From PubChem BioAssay (NCI)
